KB-3-1 tox: KB-3-1 parental cell cytotoxicity; KB-3-1 viability, CellTiter-Glo ATP luminescence, 72 h; Potency, µM (top dose mostly 46.1 µM), actives largely listed as cytotoxic; 400,000 tested, 1.4% active; further: nearly all actives have a fitted effect of over 60% in size
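Parental KB-3-1 viability, qHTS format: 72 h compound exposure, 37 °C; CellTiter-Glo; media-only wells and DMSO plates as controls; concentration-effect fits on corrected data.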
KB-V1 cytotox: KB-V1 MDR subline cytotoxicity. KB-V1 MDR cells viability, CellTiter-Glo, 72 h. Potency, µM (doses to about 46.1 µM), actives largely listed as cytotoxic. 400,000 tested, 3.4% active. AID 1347076; further: nearly all actives have a fitted effect of over 60% in size
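Potencies derive from concentration-effect curves fitted to normalized luminescence (CellTiter-Glo) of KB-V1 cells treated for 72 h at 37 degrees C in phenol-red-free DMEM containing 10% FBS.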
DT40 TDP1 CPT: DT40-hTDP1 cell growth loss with CPT; chicken DT40 Tdp1-/-;hTDP1 cells + 20 nM CPT, ATP luminescence, 48 h; Potency, µM (top dose mostly 46.2 µM), inactives show top-dose activity change, negative = growth inhibition, actives largely listed as inhibitors; 420,000 tested, 12% active; AID 686979; further: nearly all actives have a fitted effect of over 55% in size
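Cell growth measured by CellTiter-Glo luminescence after a minimum 48 h, 37 C compound exposure with 20 nM CPT in Tdp1-knockout DT40 cells stably expressing hTDP1, seeded 400/well; qHTS titration format.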
HT1080 IDH1KD tx: kills HT-1080 cells with IDH1 knockdown; HT-1080 IDH1 knockdown viability, ATP luminescence, 48 h; Potency, µM (doses to about 46.1 µM), inactives show at the highest dose activity, negative = toxicity, most hits filed as cytotoxic; 360,000 tested, 2% active; AID 686971;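 further: 0% = DMSO wells and -100% = cell-free medium wells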
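Assay cells: HT-1080 with IDH1 knockdown, 750 per well, RPMI/5% FBS. Exposure: 48 h at 37 °C following 2 h pre-incubation. Read: CellTiter-Glo luminescence; fitted concentration-response, curve class assigned.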
HT1080NT lethal: kills 2HG-producing HT-1080-NT fibrosarcoma cells; 360,000 tested, 1.6% active; HT-1080-NT fibrosarcoma viability, CellTiter-Glo ATP luminescence, 48 h; AID 686970; Potency, µM (titrated, usually from 46.1 µM), for inactives: at the top dose activity, negative = less viability, actives largely listed as cytotoxic;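 further: NT is the 2HG producing partner of a matched IDH1 knockdown line; 0% = DMSO-treated cells and -100% = media-only wells without cells; nearly all actives have a fitted effect of over 55% in size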
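Toxicity toward the 2HG-producing NT line was scored as %Activity, normalised to DMSO and no-cell wells, from CellTiter-Glo luminescence after 48 hours' treatment.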
TDP1 cell noCPT: qHTS for Inhibitors of human tyrosyl-DNA phosphodiesterase 1 (TDP1): qHTS in cells in absence of CPT; DT40 Tdp1-/- hTDP1 cells, no CPT, ATP luminescence, 48 h; Potency, µM (highest dose often 46.2 µM), inactives show top-dose activity change, negative = growth inhibition, usual class: inhibitors; 420,000 tested, 15% active; AID 686978, 2013; further: nearly all actives have a fitted effect of over 55% in size
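Chicken DT40 Tdp1-/- cells stably complemented with human TDP1 were seeded at 400 cells/well with DMSO in place of 20 nM camptothecin. After compound pinning, cells grew at least 48 hr at 37 °C; viability read by CellTiter-Glo luminescence.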
An asterisk follows results filed as active; [ ] = another dose, or the depositor's remark. Compounds with a hit are over-represented: about 19% of the library has one in this group of screens. The call rests on the fitted dose curve; in most records, active means well fitted curve in the direction sought with a large enough effect; inconclusive means small, poorly fitted or top-dose-only effect, or another doubt; inactive means no such curve, though single readings can be large; an effect the other way counts as inactive or inconclusive. Unless noted, on the % scale 0 is the no-effect control and ±100 the full control effect; potency means the concentration at half of the fitted maximal effect.

COc1cccc(OCc2nc3ccccc3n2Cc2ccccc2C)c1 was read as KB-3-1 tox inactive, KB-V1 cytotox inactive, DT40 TDP1 CPT 21µM* and TDP1 cell noCPT 12µM*.
For Cc1cccc(N2CCN(C(=O)CS(=O)(=O)Cc3nc(-c4ccccc4C)oc3C)CC2C)c1 (stereo not given) the results were KB-3-1 tox inconclusive, KB-V1 cytotox inactive, DT40 TDP1 CPT 15µM* and TDP1 cell noCPT inconclusive.
`Cc1cc(C)c(C(=O)N2CCCC(N3CCN(c4cccc(C(F)(F)F)c4)CC3)C2)o1` (stereo not given) gave KB-3-1 tox inconclusive, KB-V1 cytotox inactive, DT40 TDP1 CPT 21µM*, HT1080 IDH1KD tx inconclusive, HT1080NT lethal -18% and TDP1 cell noCPT 8.2µM*.
For COC(=O)c1cc2ccc(OC)cc2c2cc(OC)c(OC)cc12 the results were KB-3-1 tox inactive, KB-V1 cytotox inactive, DT40 TDP1 CPT inconclusive, HT1080 IDH1KD tx -14%, HT1080NT lethal -14% and TDP1 cell noCPT inconclusive.
Screening COC(=O)[C@@H]1CCCN1Cc1ccc2c(c1)CN(Cc1coc3ccc(C)cc3c1=O)CCO2 returned DT40 TDP1 CPT -1%[9.04 µM] and TDP1 cell noCPT inconclusive.
Screening COC(=O)[C@@]12CCCCN1[C@H](c1ccc(-c3ccc(OC)cc3)cc1)[C@H]1C(=O)N(C)C(=O)[C@H]12 returned KB-3-1 tox inactive, KB-V1 cytotox inconclusive, DT40 TDP1 CPT 12µM*, HT1080 IDH1KD tx 4%, HT1080NT lethal 11% and TDP1 cell noCPT 9.2µM*.
For Cc1cc(C)c(C2=CC(=O)C[C@H](c3ccc4c(c3)OCO4)C2)c(C)c1 the results were KB-3-1 tox inactive, KB-V1 cytotox inactive, DT40 TDP1 CPT 18µM*, HT1080 IDH1KD tx 2%, HT1080NT lethal -4% and TDP1 cell noCPT inconclusive.
For CCCc1nnc(NC(=O)Cc2coc3cc(C)cc(C)c23)s1 the results were KB-3-1 tox inactive, KB-V1 cytotox inactive, DT40 TDP1 CPT -18% and TDP1 cell noCPT -23%.
`CC1=NN(C(N)=S)C(=O)C1N=Nc1c(C)n(C)n(-c2ccccc2)c1=O` (stereo not given) gave KB-3-1 tox inactive, KB-V1 cytotox inactive, DT40 TDP1 CPT -3%, HT1080 IDH1KD tx -3%, HT1080NT lethal -4% and TDP1 cell noCPT -2%.
CCOc1cc(-c2nnc(SCC(=O)Nc3ccc(F)c(F)c3)nc2-c2ccc(OC)c(OCC)c2)ccc1OC was read as KB-3-1 tox inactive, KB-V1 cytotox inactive, DT40 TDP1 CPT -18% and TDP1 cell noCPT -22%.
CCCCN(CCCC)CCCNC(=O)c1ccc2nc(-c3ccccc3NC(C)=O)c(=O)[nH]c2c1 was read as KB-3-1 tox inactive, KB-V1 cytotox inactive, DT40 TDP1 CPT -9%, HT1080 IDH1KD tx -16%, HT1080NT lethal -15% and TDP1 cell noCPT 0%.
For CCOC(=O)C1Nc2ccccc2C2c3ccccc3CC12 (stereo not given) the results were KB-3-1 tox inactive, KB-V1 cytotox inactive, DT40 TDP1 CPT 21µM*, HT1080 IDH1KD tx -2%, HT1080NT lethal -1% and TDP1 cell noCPT 2.6µM*.
O=C(Cn1c(=O)cnc2ccccc21)Nc1cccc(S(=O)(=O)N2CCOCC2)c1 was read as KB-3-1 tox inactive, KB-V1 cytotox inactive, DT40 TDP1 CPT 7%, HT1080 IDH1KD tx 4%, HT1080NT lethal 2% and TDP1 cell noCPT 11%.

From PubChem BioAssay
